Unmarked numbers belong to inactive results. For part of these data: Entries with a potency or affinity are not part of this list. Calls of active or inactive are those of the source. Unless noted, no rule for the calls is given here.
Assays:
[1] = antimalarial activity against Dd2 strain (AID 2302;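 active = growth inhibition above 50% at the single 2 µM test dose, taken to imply half-maximal potency below 2 µM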;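 also: 0% = DMSO untreated growth and 100% = chloroquine plus artemisinin killed control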); conditions: P. falciparum Dd2 in RBCs, LDH growth readout, 72 h; at 2 µM; hits give high values
[2] = HepG2 cytotoxicity, primary screen, cytotoxicity control for P. falciparum antimalarial project, cell-based, ATP luminescence (AID 2303;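 active = inhibition above 50%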;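 also: 0% = DMSO wells and 100% = digitonin-killed cells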); conditions: HepG2 viability, 24-48 h, at 10 µM, hits give high values
[3] = molecular target: L-lactate dehydrogenase (Plasmodium falciparum (isolate CDC / Honduras)) (UniProt Q27743); assay: PfLDH activity inhibition – cell lysate, 3D7 strain, counter-screen for P. falciparum growth inhibition project (AID 2304);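 also: 0% = vehicle and 100% = reference inhibitor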; conditions: P. falciparum 3D7 crude extract, LDH APAD/NBT absorbance; at 2 µM; hits give high values
L-lactate dehydrogenase (Plasmodium falciparum (isolate CDC / Honduras)), sequence (Q27743 whole entry, looked up): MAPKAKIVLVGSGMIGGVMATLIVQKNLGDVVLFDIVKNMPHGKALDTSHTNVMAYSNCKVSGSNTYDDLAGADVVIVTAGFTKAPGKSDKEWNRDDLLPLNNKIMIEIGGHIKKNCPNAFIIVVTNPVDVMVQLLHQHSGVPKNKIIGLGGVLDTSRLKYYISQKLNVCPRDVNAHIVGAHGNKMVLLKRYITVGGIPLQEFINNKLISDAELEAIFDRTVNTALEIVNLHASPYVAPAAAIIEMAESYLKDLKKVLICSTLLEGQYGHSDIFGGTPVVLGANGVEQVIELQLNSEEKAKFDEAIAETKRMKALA

[4] = inhibition of 3D7 malaria parasite growth – strain 3D7 (AID 2306);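 also: 0% = DMSO wells and 100% = chloroquine plus artemisinin control wells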; conditions: P. falciparum 3D7 erythrocytic growth, LDH absorbance, 72 h; at 2 µM; hits give high values
[5] = molecular target: Calcium-dependent protein kinase 1 (Plasmodium falciparum (isolate 3D7)) (UniProt P62344); assay: PfCDPK1 kinase inhibitors, biochemical, TCAMS library (AID 1159585; cut-off not given, nearly all actives have IC50 up to about 0.98 µM;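 also: inhibitors leave more ATP so luminescence rises with inhibition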); conditions: recombinant PfCDPK1, Kinase-Glo ATP depletion luminescence
Calcium-dependent protein kinase 1 (Plasmodium falciparum (isolate 3D7)), sequence (P62344 whole entry, looked up): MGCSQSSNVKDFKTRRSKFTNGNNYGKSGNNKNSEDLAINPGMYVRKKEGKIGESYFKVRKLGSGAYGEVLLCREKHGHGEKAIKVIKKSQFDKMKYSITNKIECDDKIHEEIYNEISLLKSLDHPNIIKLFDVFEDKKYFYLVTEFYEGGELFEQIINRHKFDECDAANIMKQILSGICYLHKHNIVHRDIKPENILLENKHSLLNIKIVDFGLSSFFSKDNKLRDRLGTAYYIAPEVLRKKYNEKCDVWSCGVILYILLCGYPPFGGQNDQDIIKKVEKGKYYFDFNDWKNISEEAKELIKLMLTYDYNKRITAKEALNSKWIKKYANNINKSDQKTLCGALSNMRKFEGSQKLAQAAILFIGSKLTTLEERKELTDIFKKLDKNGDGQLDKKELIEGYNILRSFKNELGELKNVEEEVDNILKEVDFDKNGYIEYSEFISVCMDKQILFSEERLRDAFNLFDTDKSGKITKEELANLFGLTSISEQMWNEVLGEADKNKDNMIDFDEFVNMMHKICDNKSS

[6] = molecular target: Plasmodium falciparum protein kinase 6 (PK6, PF3D7_1337100) (UniProt Q8IDW1); assay: PfPK6 kinase inhibitors, biochemical, TCAMS library (AID 1159586); conditions: recombinant PfPK6, Kinase-Glo ATP depletion luminescence
Plasmodium falciparum protein kinase 6 (PK6, PF3D7_1337100), sequence (Q8IDW1 1-305): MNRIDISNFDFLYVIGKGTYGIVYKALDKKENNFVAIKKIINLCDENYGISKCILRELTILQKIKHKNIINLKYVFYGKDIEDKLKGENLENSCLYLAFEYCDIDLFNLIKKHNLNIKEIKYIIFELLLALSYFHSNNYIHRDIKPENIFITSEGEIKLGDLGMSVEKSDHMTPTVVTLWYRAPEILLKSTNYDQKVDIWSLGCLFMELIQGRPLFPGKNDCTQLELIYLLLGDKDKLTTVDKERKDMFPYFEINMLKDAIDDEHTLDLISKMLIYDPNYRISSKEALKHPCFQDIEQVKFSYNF

[7] = molecular target: Protein kinase 7 (PK7), Plasmodium falciparum 3D7 (PF3D7_0213400) (UniProt Q7YTF7); assay: inhibition of Plasmodium PK7 catalytic activity – biochemical, TCAMS antimalarial set, Kinase-Glo luminescence (AID 1159587); conditions: recombinant PfPK7, Kinase-Glo ATP depletion luminescence
Protein kinase 7 (PK7), Plasmodium falciparum 3D7 (PF3D7_0213400), sequence (Q7YTF7 1-343): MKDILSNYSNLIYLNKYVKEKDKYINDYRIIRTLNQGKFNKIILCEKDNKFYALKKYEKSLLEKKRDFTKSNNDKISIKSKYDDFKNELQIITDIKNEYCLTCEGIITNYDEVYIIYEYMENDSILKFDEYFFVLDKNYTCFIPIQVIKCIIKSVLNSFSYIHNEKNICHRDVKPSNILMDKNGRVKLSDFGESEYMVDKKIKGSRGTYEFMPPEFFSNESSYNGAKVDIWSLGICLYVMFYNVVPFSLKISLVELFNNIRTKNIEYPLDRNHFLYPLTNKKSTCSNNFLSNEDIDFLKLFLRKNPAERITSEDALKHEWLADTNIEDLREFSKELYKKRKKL

[8] = molecular target: Calcium-dependent protein kinase 4 (Plasmodium falciparum (isolate 3D7)) (UniProt Q8IBS5); assay: PfCDPK4 kinase inhibitors, biochemical, TCAMS library (AID 1159588; cut-off not given, nearly all actives have IC50 up to about 0.91 µM); conditions: recombinant PfCDPK4, Kinase-Glo ATP depletion luminescence
Calcium-dependent protein kinase 4 (Plasmodium falciparum (isolate 3D7)), sequence (Q8IBS5 whole entry, looked up): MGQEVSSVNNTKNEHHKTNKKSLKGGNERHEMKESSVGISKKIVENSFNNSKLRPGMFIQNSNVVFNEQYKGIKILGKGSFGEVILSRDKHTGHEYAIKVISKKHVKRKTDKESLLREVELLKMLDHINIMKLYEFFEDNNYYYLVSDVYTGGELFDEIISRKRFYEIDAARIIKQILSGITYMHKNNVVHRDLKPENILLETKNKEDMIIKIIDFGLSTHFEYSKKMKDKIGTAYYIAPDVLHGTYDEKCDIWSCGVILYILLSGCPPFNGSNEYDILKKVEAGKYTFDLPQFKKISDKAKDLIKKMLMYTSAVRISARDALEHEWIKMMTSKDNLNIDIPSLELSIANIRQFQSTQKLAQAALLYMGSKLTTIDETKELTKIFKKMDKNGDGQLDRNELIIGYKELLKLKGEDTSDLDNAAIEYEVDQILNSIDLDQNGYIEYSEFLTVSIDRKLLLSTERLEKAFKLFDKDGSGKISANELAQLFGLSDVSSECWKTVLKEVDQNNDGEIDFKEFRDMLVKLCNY

SMILES | growth inhibition [1] | inhibition [2] | inhibition [3] [%] | growth inhibition [4] | outcome [5] | outcome [6] | outcome [7] | outcome [8]
CCCc1cn2c3c(cc(C(=O)N[C@@H](Cc4ccccc4)[C@H](O)CNC4CCOCC4)cc13)N(C)S(=O)(=O)CC2 | 98% (active) | 1% | 3 | 99% (active) | inactive | inactive | inactive | inactive
O=C(c1ccc(-c2ccc(Cl)cc2)o1)N1CCc2cc3nccc(N4CCN5CCC[C@H]5C4)c3cc21 | 86% (active) | 1% | -3 | 101% (active) | inactive | inactive | inactive | inactive
Cn1nc(-c2ccc(NC(=O)Nc3cc(C(F)(F)F)cc(C(F)(F)F)c3)c(F)c2)c2cnc(NCCN3CCOCC3)nc21 | 37% | 43% | -6 | 94% (active) | inactive | inactive | inactive | inactive
C=CCc1cc(SC)ccc1Oc1ccc(N)cc1 | 2% | 12% | 4 | 96% (active) | inactive | inactive | inactive | inactive
Cc1cccc(C)c1CNc1ccnc2cc(Br)ccc12 | 99% (active) | 24% | -3 | 95% (active) | inactive | inactive | inactive | inactive
Cc1nc(Nc2ccc(F)cc2)nc(N2CCc3cc(O)ccc3C2C)c1C (configuration not stated) | 97% (active) | -5% | -6 | 99% (active) | inactive | inactive | inactive | inactive
CC(C)(C)c1ccc2nc(-c3ccc(/C=C/C(=O)NCc4cccc(C(F)(F)F)c4)cc3)[nH]c2c1 | 11% | 31% | -16 | 93% (active) | inactive | inactive | inactive | inactive
COc1cc2nc(NCCn3ccnc3C)nc(NCCc3ccccc3)c2cc1OC | 0% | 21% | -6 | 99% (active) | inactive | inactive | inactive | inactive
NS(=O)(=O)c1cccc(-c2ccc3nccc(-c4cccc(S(N)(=O)=O)c4)c3c2)c1 | 99% (active) | 40% | 4 | 98% (active) | inactive | inactive | inactive | inactive
COc1c(C2CCN(CCCCNC(=O)c3ccc(C)c(-c4ccc(C(F)(F)F)cc4)c3)CC2)ccc2c1CCCC2 | 79% (active) | 76% (active) | -5 | 86% (active) | inactive | inactive | inactive | inactive
CC(C)(C)c1cc([N+](=O)[O-])cc(C(=O)Nc2ccccc2C(F)(F)F)c1O | 99% (active) | 74% (active) | 5 | 96% (active) | inactive | inactive | inactive | inactive
CNC(=O)c1cnc(Nc2ccc(N3CCN(C)CC3)cc2)nc1Nc1cccc(OC(C)C)c1 | 102% (active) | 16% | 4 | 100% (active) | inactive | inactive | inactive | inactive
COc1cc2nc(NCc3ccccc3)nc(NCc3ccccc3)c2cc1OC | 102% (active) | 66% (active) | -3 | 102% (active) | inactive | inactive | inactive | inactive
Cc1ccc(NS(=O)(=O)c2ccc(-c3ccccc3)cc2)c(Cn2cnc(N3CCCNCC3)cc2=O)c1 | 33% | 10% | 4 | 87% (active) | inactive | inactive | inactive | inactive
COc1ccc(Nc2ncc3c(-c4cccc(NC(=O)Cc5cccc(F)c5)c4)c[nH]c3n2)cc1OC | 68% (active) | 24% | 2 | 101% (active) | inactive | inactive | inactive | inactive
O=C(Nc1ccc(C(=O)N2CCN(CCN3CCN(c4cccc(C(F)(F)F)c4)CC3)CC2)cc1)c1cc(Cl)cc(Cl)c1 | 19% | 23% | 3 | 100% (active) | inactive | inactive | inactive | inactive
FC(F)(F)c1ccc2nc(-c3ccc(-c4cccc(CNCc5cnn(-c6ccccc6)n5)c4)s3)[nH]c2c1 | 91% (active) | 38% | -2 | 101% (active) | inactive | inactive | inactive | inactive
CO/C(=C\C=C\c1cc2cc(Cl)c(Cl)cc2[nH]1)C(=O)NC1C[C@@H](C)N(C)[C@@H](C)C1 (some centres not stated) | 57% (active) | 64% (active) | 1 | 97% (active) | inactive | inactive | inactive | inactive
Cn1cncc1-c1cc2c(Nc3ccc(OCc4ccccc4)cc3)ncnc2cn1 | 75% (active) | -1% | 4 | 99% (active) | inactive | inactive | inactive | inactive
CC(=O)c1ccc(NC(=O)NNC(=O)c2ccc(CCN3CCC(c4nc(COCC(F)(F)F)c(-c5ccc(F)cc5)o4)CC3)cc2)cc1 | 27% | 17% | -10 | 96% (active) | inactive | inactive | inactive | inactive

SMILES | growth inhibition [1] | inhibition [2] | inhibition [3] [%] | growth inhibition [4] | outcome [5] | outcome [6] | outcome [7] | outcome [8]
CNC(=O)C(NC(=O)c1ccccc1C(=O)OC)c1ccccc1 (configuration not stated) | 2% | 4% | 3 | 96% (active) | inactive | inactive | inactive | inactive
c1ccc(COc2ccnc(NCCCOc3cccc(CN4CCCCC4)c3)c2)cc1 | 51% (active) | 22% | -2 | 101% (active) | inactive | inactive | inactive | inactive
CCC[C@@H]([C@@H](Cc1ccc(C)s1)C(=O)N[C@@H](CNC(C)=O)C(=O)Nc1nccs1)N(O)C=O | 96% (active) | -1% | 2 | 97% (active) | inactive | inactive | inactive | inactive
COc1ccc2nccc([C@@H](O)CN3CCC(NC(=O)c4nc(Cl)c(Cl)c(N)c4Cl)CC3)c2c1 | 17% | 16% | 2 | 87% (active) | inactive | inactive | inactive | inactive
COC(=O)c1ccc(-c2ccc(C(=O)NCC3CCN(c4nc(N)c5cc(OC)c(OC)cc5n4)CC3)cc2)cc1 | 100% (active) | 53% (active) | -4 | 98% (active) | inactive | inactive | inactive | inactive
CC(=O)N[C@H](C(=O)Nc1ccc(-c2ccc(-c3nc4ccc(C(F)(F)F)cc4[nH]3)s2)cc1)C(C)C | 61% (active) | 42% | 2 | 88% (active) | inactive | inactive | inactive | inactive
Cc1noc(-c2cccs2)c1C(=O)NCCc1cccc(Cl)c1 | 95% (active) | -17% | 0 | 97% (active) | inactive | inactive | inactive | inactive
COc1ccc(Cc2c(N)nc3nc(N)nc(N)c3c2C)cc1 | 3% | 64% (active) | -8 | 94% (active) | inactive | inactive | inactive | inactive
CCOc1ccc(/C=C/C(=O)Nc2cccc3c2CCN(C)C3)cc1 | 3% | -2% | 0 | 92% (active) | inactive | inactive | inactive | inactive
CCCCCN(C(=O)Nc1cc(C(F)(F)F)cc(C(F)(F)F)c1)C(C)c1nc2ccccc2c(=O)n1CC (configuration not stated) | 101% (active) | -3% | 3 | 100% (active) | inactive | inactive | inactive | inactive
CCC[C@@H](/C=N/N(C)C(=O)OC(C)(C)C)NC(=O)[C@H](CC(C)C)NC(=O)c1cc2cccc(OC)c2o1 | 61% (active) | 5% | 6 | 88% (active) | inactive | inactive | inactive | inactive
COc1cc(NC(=O)c2ccc(-c3ccccc3)cc2)ccc1OCCCN1CCC(c2ccccc2)CC1 | 30% | 46% | 2 | 103% (active) | inactive | inactive | inactive | inactive
CCNc1cc(C(=O)N[C@@H](Cc2ccccc2)[C@H](O)CNC(C)CC(C)C)c(F)c(N2CCCCS2(=O)=O)c1 (some centres not stated) | 66% (active) | 6% | 4 | 95% (active) | inactive | inactive | inactive | inactive
CC(C)CNCc1ccc(-c2ccc(CN(CCCN3CCN(C)CC3)C(=O)CCC3CCCC3)cc2)cc1 | 87% (active) | 50% (active) | 5 | 96% (active) | inactive | inactive | inactive | inactive
CN1CCC(Oc2cc(CN3CC[C@H](NC(=O)c4ccc(Cl)c(Cl)c4)C3)ccc2I)C1 (some centres not stated) | 24% | 68% (active) | 1 | 97% (active) | inactive | inactive | inactive | inactive
Cc1ccccc1CCNC(=O)c1cnc(N2CCN(c3ccncc3)CC2)c(Cl)c1 | 95% (active) | 36% | -2 | 100% (active) | inactive | inactive | inactive | inactive
CC(=O)c1ccc2c(c1)[C@H](NC(=O)c1cccc(Cl)c1Cl)[C@@H](CO)C(C)(C)O2 | 44% | 5% | 4 | 99% (active) | inactive | inactive | inactive | inactive
COc1ccc2c(=O)c3ccc(OC)cc3[nH]c2c1 | 75% (active) | 12% | 1 | 93% (active) | inactive | inactive | inactive | inactive
NC(N)=NN=Cc1c2ccccc2c(Cl)c2ccc(Cl)cc12 | 89% (active) | 97% (active) | 8 | 98% (active) | inactive | inactive | inactive | inactive

— PubChem BioAssay
